# Measurements reported in PubChem BioAssay.
# Calls of active or inactive are those of the source.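 The calls were made as follows, unless noted: active = NADPH fluorescence slope more negative than the mean of all samples by about 3 SD, 99.7% confidence; inactive = the rest.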
# What was measured:
# [1] = inhibitors of TNFa-induced NFkB p65 translocation, primary screen, imaging, HUVEC, MLSMR starter and 10KST1 sets (AID 438;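 active = inhibition above 20% together with a positive visual image hit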;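 also: compound added about 3h40 before a 20 min TNFalpha stimulation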;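 as to inhibition: signal is the nuclear over cytoplasmic p65 intensity ratio per well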); conditions: HUVEC TNFa-induced p65 nuclear translocation; cell count: measured here: nuclei count (cytotoxicity indicator), at 2.08 µM; inhibition: at 2 µM, stronger effect = higher value, 0% TNFa-plus-vehicle, 100% no-TNFa wells
# [2] = inhibitors of mutant huntingtin aggregation, primary screen, imaging, exon1htt(103Q)mCFP cells, high-content imaging (AID 483;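 active = visual image review flags a hit and inhibition of aggregation exceeds 20%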;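 also: compound exposure lasted 3 days before fixation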;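 as to nuclei count: percent of the per-plate median nuclei count of sample wells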); conditions: exon1htt(103Q)mCFP cell line, aggregate imaging, at 2 µM; inhibition of aggregation: stronger effect = higher value; nuclei count: measured here: cell count, toxicity
# [3] = inhibitors of E-selectin induction by TNFa, primary screen, imaging, HUVEC, immunofluorescence, MLSMR starter and 10KST1 sets (AID 487;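 active = visually confirmed hit in the image check and inhibition above 20%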;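 as to inhibition: signal is fraction of cell area covered by stained E-selectin grains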;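 as to nuclei count: 100% = median nuclei count of all wells on the same plate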); conditions: HUVEC TNFalpha-induced E-selectin immunofluorescence imaging, at 2 µM; inhibition: stronger effect = higher value; nuclei count: measured here: cell number, toxicity
# [4] = biological target: Voltage-gated potassium channel subunit beta-2 (Rattus norvegicus) (UniProt P62483); test: KvBeta enzyme negative modulators, primary screen, biochemical, NADPH fluorescence (AID 622;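 active = fluorescence slope higher than the sample average by over 3 SD, cut at about -0.22 in these data, passing the limit was not always enough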;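 also: slope of raw intensity against log time taken from 70 to 1610 s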); conditions: recombinant KvBeta, 4-cyanobenzaldehyde reduction, at 10 µM, stronger effect = higher value
# Voltage-gated potassium channel subunit beta-2 (Rattus norvegicus), sequence (P62483 whole entry, looked up): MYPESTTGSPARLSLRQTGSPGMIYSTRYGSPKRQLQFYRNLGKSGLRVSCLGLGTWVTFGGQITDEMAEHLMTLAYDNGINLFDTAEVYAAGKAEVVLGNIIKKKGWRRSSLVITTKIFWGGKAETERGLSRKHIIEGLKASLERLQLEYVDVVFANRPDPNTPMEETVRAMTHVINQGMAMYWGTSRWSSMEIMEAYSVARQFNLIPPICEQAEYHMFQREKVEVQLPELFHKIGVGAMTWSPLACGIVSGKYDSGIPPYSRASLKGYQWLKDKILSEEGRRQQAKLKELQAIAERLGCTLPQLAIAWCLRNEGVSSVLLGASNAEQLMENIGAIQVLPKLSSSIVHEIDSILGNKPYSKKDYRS
# [5] = biological target: Voltage-gated potassium channel subunit beta-2 (Rattus norvegicus) (UniProt P62483); test: KvBeta positive modulators, primary screen, biochemical, NADPH fluorescence (AID 623); conditions: Recombinant KvBeta, NADPH fluorescence decrease slope, 10 min; at 10 µM; stronger effect = lower value;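 also: fluorescence intensity change per second fitted from 20 to 320 s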
# [6] = biological target: Alpha-2C adrenergic receptor (Homo sapiens) (UniProt P18825); test: modulators of alpha2C/GIRK thallium flux, primary screen, cell-based, HEK293 alpha2C/GIRK1/2 (AID 624;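 active = fluorescence slope after compound addition differing from the mean of all screened samples at 99.7% confidence, in either direction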;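 also: slope of fluorescence ratio to pre-addition baseline per second over 15 to 24 s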); conditions: thallium flux BTC fluorescence, at 10 µM, actives lie on both sides
# Alpha-2C adrenergic receptor (Homo sapiens), sequence (P18825 whole entry, looked up): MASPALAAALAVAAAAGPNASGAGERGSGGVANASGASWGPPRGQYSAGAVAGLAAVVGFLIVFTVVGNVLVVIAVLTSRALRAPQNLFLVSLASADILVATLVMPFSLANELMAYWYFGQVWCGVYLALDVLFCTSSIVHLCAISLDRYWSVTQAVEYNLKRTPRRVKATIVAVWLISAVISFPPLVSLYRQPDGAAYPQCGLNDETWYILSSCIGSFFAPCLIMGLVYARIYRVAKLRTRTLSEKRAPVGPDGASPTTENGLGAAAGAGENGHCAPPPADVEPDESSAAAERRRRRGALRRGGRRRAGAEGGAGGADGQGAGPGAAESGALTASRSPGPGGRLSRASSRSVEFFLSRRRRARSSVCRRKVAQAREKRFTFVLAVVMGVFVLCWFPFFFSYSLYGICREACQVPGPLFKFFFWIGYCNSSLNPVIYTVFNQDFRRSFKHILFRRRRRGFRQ
# [7] = inhibitors of Sendai virus-induced IRF3 signaling, primary screen, TLR/RLR signaling modifier project, cell-based, Sendai virus stimulus, luciferase, 10K MLSCN set (AID 602276;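 active = inhibition at or above 50% at 10 µM; inactive = inhibition below 50%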;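 also: firefly luciferase from ISG56 promoter only with Renilla not read in this screen; 0% = Sendai virus plus DMSO and 100% = medium plus DMSO without virus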); conditions: HEK293 RL24 IRF3 luciferase reporter, at 10 µM, stronger effect = higher value
# [8] = inhibitors of poly I:C-induced TLR3 signaling, primary screen, cell-based, poly I:C stimulus, luciferase, 10K MLSCN set (AID 602277;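 active = inhibition of the reporter signal at or above 50%; inactive = inhibition below 50%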); conditions: HEK293-TLR3 RL24 IRF3 luciferase reporter, at 10 µM, stronger effect = higher value
SMILES,cell count [1],inhibition [1],inhibition of aggregation [2],nuclei count [2],inhibition [3],nuclei count [3],fluorescence slope [4],NADPH fluorescence slope [5],slope [6],inhibition [7],inhibition [8]
CCc1nnc(NC(=O)c2ccc(COc3ccc(C)cc3)o2)s1,312,-1.9% (inactive),6.3% (inactive),109%,7.7% (inactive),110%,-0.468 (inactive),-0.00028 (inactive),0.00745 (inactive),-17.4% (inactive),99.8% (active)
O=C(C1CCC(CNc2c(N3CCCCC3)c(=O)c2=O)CC1)N1CCc2ccccc2C1 (stereo not drawn),557,8.9% (inactive),-6.5% (inactive),95.1%,44% (inactive),97.9%,-0.51 (inactive),-1.9e-05 (inactive),0.00576 (inactive),8.75% (inactive),33.5% (inactive)
COc1ccc(-c2cc(C(F)(F)F)n3ncc(C(=O)NCC4CCCO4)c3n2)cc1 (stereo not drawn),669,6.7% (inactive),-1% (inactive),67.5%,57.7% (inactive),95.2%,-0.00373 (active),2e-06 (inactive),0.00552 (inactive),13.6% (inactive),25.3% (inactive)
CCn1c(=O)c(C(=O)NCc2ccc(OC)cc2)c(O)c2ccccc21,685,12.5% (inactive),0.6% (inactive),101%,33.9% (inactive),101%,-0.353 (inactive),-2.5e-05 (inactive),0.00899 (inactive),14.7% (inactive),16.2% (inactive)
CCN(CC)c1ccc(/C=N/n2nnnc2N)c(O)c1,428,-1.1% (inactive),-13.8% (inactive),101%,-29.5% (inactive),130%,-0.413 (inactive),6.9e-05 (inactive),0.00627 (inactive),4.84% (inactive),1.57% (inactive)
COc1cccc(NC(=O)NC2(C(F)(F)F)Oc3ccccc3O2)c1,684,-12.7% (inactive),0% (inactive),105%,-125% (inactive),120%,-0.476 (inactive),-0.000362 (inactive),0.00501 (inactive),12.9% (inactive),24.9% (inactive)
O=c1c(CN2CCN(Cc3ccccc3)CC2)coc2ccc(Cl)cc12,463,-1.6% (inactive),-1.1% (inactive),113%,-69.1% (inactive),125%,-0.41 (inactive),-0.000112 (inactive),0.00599 (inactive),-2.78% (inactive),4.22% (inactive)
CCn1c(SCC(=O)c2ccc(C)cc2)nnc1-c1ccoc1C,446,-11.7% (inactive),3.7% (inactive),77.4%,-138% (inactive),119%,-0.329 (inactive),-6.6e-05 (inactive),0.00433 (inactive),-8.3% (inactive),-36.4% (inactive)
COc1ccc(C(=O)NCCSc2ccccn2)cc1,778,4.4% (inactive),3.3% (inactive),101%,48% (inactive),95%,-0.478 (inactive),-6.9e-05 (inactive),0.00549 (inactive),-6.19% (inactive),-64.3% (inactive)
CCOC(=O)c1cnc(C(C)(C)C)[nH]c1=O,328,-6.5% (inactive),-6.3% (inactive),109%,-109% (inactive),142%,-0.318 (inactive),-4.2e-05 (inactive),0.00422 (inactive),10.2% (inactive),17.4% (inactive)
COc1ccc(C2C3=C(OC(C)=O)c4ccccc4C3=Nc3c2c(=O)n(C)c(=O)n3C)cc1 (stereo not drawn),657,0.2% (inactive),-0.9% (inactive),103%,-72.4% (inactive),116%,-0.41 (inactive),-3.9e-05 (inactive),0.00537 (inactive),12.9% (inactive),12.4% (inactive)
COC(=O)c1ccccc1NC(=O)C1CCN(S(=O)(=O)c2cc(C)ccc2OC)CC1,607,3.6% (inactive),-20.2% (inactive),111%,-76.8% (inactive),123%,-0.454 (inactive),-2.4e-07 (inactive),0.00507 (inactive),18.9% (inactive),28.7% (inactive)
CCOC(=O)c1c(C)[nH]c(C(=O)COC(=O)C2CC2C)c1C (stereo not drawn),378,0.3% (inactive),-161% (inactive),1.8%,-20.9% (inactive),125%,-0.504 (inactive),-5.4e-05 (inactive),0.00548 (inactive),-45.3% (inactive),-115% (inactive)
N[C@@H](Cc1ccccc1)c1nnc2sc(SCc3ccccc3)nn12,444,-5.5% (inactive),-1.7% (inactive),84.8%,-15.7% (inactive),114%,-0.43 (inactive),-1.6e-06 (inactive),0.00539 (inactive),10.2% (inactive),98.1% (active)
CCn1c(Cc2ccccc2)nnc1SCC(=O)Nc1ccc(N2CCOCC2)c(Cl)c1,427,0.3% (inactive),-13.2% (inactive),108%,-56.2% (inactive),168%,-0.441 (inactive),-6.7e-06 (inactive),0.00559 (inactive),14% (inactive),5.26% (inactive)
COC(=O)c1cc2oc(C)cc2n1CC(=O)N(C)c1ccccc1,370,-0.4% (inactive),-4.7% (inactive),108%,-67.6% (inactive),115%,-0.347 (inactive),-4.4e-05 (inactive),0.00693 (inactive),9.76% (inactive),30.2% (inactive)
N#CCCN1CCN(S(=O)(=O)c2ccc(S(=O)(=O)NC3CCCCC3)cc2)CC1,645,-2.4% (inactive),-20.2% (inactive),124%,-47.2% (inactive),115%,-0.584 (inactive),-4.3e-06 (inactive),0.00631 (inactive),14.1% (inactive),32.4% (inactive)
Fc1ccc(-c2ccc(-c3nn4c(-c5ccco5)nnc4s3)o2)cc1,243,-2.4% (inactive),1.7% (inactive),92.7%,-25.8% (inactive),101%,-0.394 (inactive),-3e-05 (inactive),0.00935 (inactive),-5.55% (inactive),-13.1% (inactive)
Cc1cccc(C2c3c(n(C)c(=O)n(C)c3=O)N=C3c4ccccc4C(=O)C32)c1 (stereo not drawn),323,-5.6% (inactive),6.9% (inactive),102%,-348% (inactive),113%,-0.383 (inactive),2.2e-05 (inactive),0.00343 (inactive),16% (inactive),3.75% (inactive)
Cc1ccc(C(=O)CSc2n[nH]c(-c3ccco3)n2)cc1C,397,0.7% (inactive),-8.3% (inactive),113%,11.3% (inactive),106%,-0.479 (inactive),1.8e-05 (inactive),0.00302 (inactive),0.966% (inactive),10.8% (inactive)
CC(C)c1nnc(NC(=O)c2cnccn2)s1,425,-0.5% (inactive),-3.7% (inactive),103%,-38.5% (inactive),105%,-0.479 (inactive),-4.7e-05 (inactive),0.00644 (inactive),-7.98% (inactive),-13.6% (inactive)
O=C(NC1CCCC1)C1CC1c1ccccc1 (stereo not drawn),516,-4.3% (inactive),-5.1% (inactive),99.7%,26.9% (inactive),78.4%,-0.617 (inactive),-1.4e-05 (inactive),0.00431 (inactive),8.1% (inactive),8.52% (inactive)
Cn1cccc1Cc1nnc(SCC(=O)N2CCOCC2)n1-c1ccc(F)cc1,585,5.8% (inactive),26.9% (inactive),89.6%,55.7% (active),96.2%,-0.527 (inactive),-3.5e-05 (inactive),0.00693 (inactive),12.2% (inactive),28.3% (inactive)
COC(=O)c1ccc(NC(=O)Cn2nnc3ccccc32)cc1,445,-10.2% (inactive),8.3% (inactive),134%,-8.2% (inactive),134%,-0.377 (inactive),-5.8e-05 (inactive),0.0057 (inactive),-21.8% (inactive),-69.7% (inactive)
CC1=C(n2nnc3ccccc32)C(c2ccccc2)C(C#N)=C(N)O1 (stereo not drawn),424,1.5% (inactive),13.7% (inactive),90.7%,27.5% (inactive),113%,-0.364 (inactive),-0.00012 (inactive),0.00512 (inactive),17.5% (inactive),32% (inactive)
CC(=O)NCc1nc2ccccc2n1C(C)C,518,13% (inactive),15.8% (inactive),110%,6.4% (inactive),119%,-0.575 (inactive),-3.7e-05 (inactive),0.00817 (inactive),7.73% (inactive),21.5% (inactive)
O=C(Oc1cccc2cccnc12)c1cccc(-n2cnnn2)c1,461,2.7% (inactive),-8.5% (inactive),105%,-16.1% (inactive),93.4%,-0.494 (inactive),-3.7e-05 (inactive),0.00392 (inactive),15% (inactive),24.5% (inactive)
Cn1cnc(S(=O)(=O)Nc2ccc(C(F)(F)F)cc2)c1,480,2.2% (inactive),-3.4% (inactive),117%,14.3% (inactive),103%,-0.357 (inactive),-6.4e-05 (inactive),0.00601 (inactive),2.5% (inactive),18% (inactive)
